Here are results for 30 compounds from PubChem BioAssay (EPA / NIEHS).

Active and inactive are the calls of the source. Rule for the calls: active = hit-call score of the fitted dose curve at least 0.9, where 1 is the maximum; inactive = score below 0.9.

The nature of the first assay: APR_HepG2_P-H2AX_72hr: Apredica 72-hour HepG2 Assay for H2AX Phosphorylation (AID 2282916).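 Note: phospho-histone H2A.x immunostain intensity per cell marking DNA damage.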 Particulars: imaging, actives raise or lower the signal. Summed up:
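Readout: phospho-H2A.x immunofluorescence (FITC secondary) plus Hoechst nuclear stain, high-content imaging at 20x, six fields/well. HepG2, 72 hr compound exposure, 0.39–200 uM, final DMSO 0.5% v/v. Gain or loss fitted relative to DMSO baseline.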
For the compound `CC(C)CCCCCCOC(=O)c1ccc(C(=O)OCCCCCCC(C)C)c(C(=O)OCCCCCCC(C)C)c1`, the compound was called inactive.

Turning to `O=C(CCCCCCCCc1cccnc1)N1CCC(C=C(c2ccccc2)c2ccccc2)CC1`, the compound was called inactive.

For the compound `COCCOc1cc2cc(C(=O)NC3CCN(C(C)C)CC3)n(CC(=O)Nc3ccc(Cl)cn3)c2cn1`, the result was inactive.

For `CCCCC(CC)COC(=O)CCCCCCCCC(=O)OCC(CC)CCCC` (stereo not given), the AC50 is 68.2 µM (active).

As to `CCCCCCCCO`, the result was inactive.

Take `Cn1c(=O)cc(Oc2ccc(F)cc2F)c2cnc(NCC(C)(C)O)nc21`: the compound was classed as inactive.

With `O=C(O)CCN(C1(C(=O)NO)CCCC1)S(=O)(=O)c1ccc(Oc2ccc(F)cc2)cc1`, the call was inactive.

Consider `Nc1nc2ncc(CNc3ccc(C(=O)N[C@@H](CCC(=O)O)C(=O)O)cc3)nc2c(=O)[nH]1`, for which the compound was called inactive.

In the case of `CC(C)c1cccc(C(C)C)c1N1C(=O)c2ccc(O)cc2C1=O`, the AC50 is 6.16 µM (active).

As to `CCOC(=O)COc1ccc2c(c1)CC(NCC(O)c1cccc(Cl)c1)CC2` (stereo not given), the call was inactive.

`O=c1[nH]c2ccc(S(=O)CCN3CCC(Cc4ccc(F)cc4)CC3)cc2o1` (stereo not given): the AC50 was 111 µM (active).

For `COc1ccc2sc(C(=O)Nc3nnn[nH]3)c(OC(C)C)c2c1`, the compound was called inactive.

In the case of `CC(C)=CCC/C(C)=C/CO`, the call was inactive.

On to `CC1(C)C(=O)N(Br)C(=O)N1Br`, for which the outcome was inactive.

For the compound `COc1ccc(/C=C/S(=O)(=O)NC(=O)c2ccc(C)cc2Cl)cc1`, the AC50 is 100 µM (active).

For the compound `Cc1ccc(N)cc1O`, the compound was called inactive.

Regarding `Nc1cccc(N)c1`, the compound was classed as inactive.

In the case of `COC(=O)c1ccccc1O`, the result was inactive.

As to `CCCCC(CC)COC(=O)c1ccc(C(=O)OCC(CC)CCCC)cc1` (stereo not given), the AC50 was 31.5 µM (active).

As for `CC/C(=C\C(=N/O)C(N)=O)C(C)[N+](=O)[O-]` (stereo not given), the result was inactive.

As to `O=C(NS(=O)(=O)/C=C/c1ccccc1)c1ccc(F)cc1Cl`, the compound was called inactive.

For `CCOCCO`, the outcome was inactive.

Regarding `CC[C@H]1OC(=O)[C@H](C)[C@@H](O[C@H]2C[C@@](C)(OC)[C@@H](O)[C@H](C)O2)[C@H](C)[C@@H](O[C@@H]2O[C@H](C)C[C@H](N(C)C)[C@H]2O)[C@](C)(O)C[C@@H](C)C(=O)[C@H](C)[C@@H](O)[C@]1(C)O`, the result was inactive.

In the case of `CC[C@H]1CC[C@H](NCc2cc3c(cc2OC)[C@H]2C[C@H]2C(=O)N3C)[C@H](c2ccccc2)N1`, the compound was classed as inactive.

`CC(C)CCO`: the compound was called inactive.

Regarding `CNCc1ccc(NC(=O)c2c[nH]c3c2C(=O)CCC3)cc1`, the compound was classed as inactive.

As for `CC(C)CC(C)(O)C#CC(C)(O)CC(C)C` (stereo not given), the compound was called inactive.

Turning to `C1=CCCC=CCCC=CCC1`, the compound was called inactive.

On to `CCCCCCc1ccc(O)cc1O`, for which the call was inactive.

`CN(C)c1ccc(Cc2ccc(N(C)C)cc2)cc1`: the compound was called inactive.

A short description of the next assay: APR_HepG2_MitoMembPot_72hr: Apredica 72-hour HepG2 Assay for Mitochondrial Membrane Potential (AID 2282917). Particulars: imaging, actives raise or lower the signal. In short, it runs like this:
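Membrane potential read by MitoTracker Red CMXRos (250 nM, 30 min, pre-fixation) fluorescence imaging of HepG2 after 72 hr exposure. Ten concentrations, 0.39–200 uM, duplicate wells, 0.5% DMSO; fitted in both directions against DMSO baseline.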
Regarding `CC(C)CCCCCCOC(=O)c1ccc(C(=O)OCCCCCCC(C)C)c(C(=O)OCCCCCCC(C)C)c1`, the outcome was inactive.

Regarding `O=C(CCCCCCCCc1cccnc1)N1CCC(C=C(c2ccccc2)c2ccccc2)CC1`, the compound was called inactive.

As to `COCCOc1cc2cc(C(=O)NC3CCN(C(C)C)CC3)n(CC(=O)Nc3ccc(Cl)cn3)c2cn1`, the compound was called inactive.

On to `CCCCC(CC)COC(=O)CCCCCCCCC(=O)OCC(CC)CCCC` (stereo not given), for which the AC50 is 83.4 µM (active).

Regarding `CCCCCCCCO`, the call was inactive.

As to `Cn1c(=O)cc(Oc2ccc(F)cc2F)c2cnc(NCC(C)(C)O)nc21`, the outcome was inactive.

As for `O=C(O)CCN(C1(C(=O)NO)CCCC1)S(=O)(=O)c1ccc(Oc2ccc(F)cc2)cc1`, the compound was called inactive.

For the compound `Nc1nc2ncc(CNc3ccc(C(=O)N[C@@H](CCC(=O)O)C(=O)O)cc3)nc2c(=O)[nH]1`, the call was inactive.

In the case of `CC(C)c1cccc(C(C)C)c1N1C(=O)c2ccc(O)cc2C1=O`, the call was inactive.

`CCOC(=O)COc1ccc2c(c1)CC(NCC(O)c1cccc(Cl)c1)CC2` (stereo not given): the compound was classed as inactive.

`O=c1[nH]c2ccc(S(=O)CCN3CCC(Cc4ccc(F)cc4)CC3)cc2o1` (stereo not given): the compound was called inactive.

For the compound `COc1ccc2sc(C(=O)Nc3nnn[nH]3)c(OC(C)C)c2c1`, the compound was called inactive.

As for `CC(C)=CCC/C(C)=C/CO`, the compound was classed as inactive.

Take `CC1(C)C(=O)N(Br)C(=O)N1Br`: the outcome was inactive.

As to `COc1ccc(/C=C/S(=O)(=O)NC(=O)c2ccc(C)cc2Cl)cc1`, the AC50 was 12.8 µM (active).

Regarding `Cc1ccc(N)cc1O`, the concentration at half-maximal activity (AC50) is 1.02 µM (active).

In the case of `Nc1cccc(N)c1`, the result was inactive.

Turning to `COC(=O)c1ccccc1O`, the result was inactive.

`CCCCC(CC)COC(=O)c1ccc(C(=O)OCC(CC)CCCC)cc1` (stereo not given): the call was inactive.

Regarding `CC/C(=C\C(=N/O)C(N)=O)C(C)[N+](=O)[O-]` (stereo not given), the compound was classed as inactive.

Take `O=C(NS(=O)(=O)/C=C/c1ccccc1)c1ccc(F)cc1Cl`: the outcome was inactive.

As for `CCOCCO`, the compound was called inactive.

Take `CC[C@H]1OC(=O)[C@H](C)[C@@H](O[C@H]2C[C@@](C)(OC)[C@@H](O)[C@H](C)O2)[C@H](C)[C@@H](O[C@@H]2O[C@H](C)C[C@H](N(C)C)[C@H]2O)[C@](C)(O)C[C@@H](C)C(=O)[C@H](C)[C@@H](O)[C@]1(C)O`: the outcome was inactive.

`CC[C@H]1CC[C@H](NCc2cc3c(cc2OC)[C@H]2C[C@H]2C(=O)N3C)[C@H](c2ccccc2)N1`: the call was inactive.

As for `CC(C)CCO`, the call was inactive.

As for `CNCc1ccc(NC(=O)c2c[nH]c3c2C(=O)CCC3)cc1`, the call was inactive.

As for `CC(C)CC(C)(O)C#CC(C)(O)CC(C)C` (stereo not given), the compound was classed as inactive.

As to `C1=CCCC=CCCC=CCC1`, the call was inactive.

Turning to `CCCCCCc1ccc(O)cc1O`, the compound was called inactive.

`CN(C)c1ccc(Cc2ccc(N(C)C)cc2)cc1`: the compound was classed as inactive.

Usually AC50 stands for the concentration at which the activity in the assay is half-maximal.
